# Source: PubChem BioAssay
# ELG1 DNA repair = inhibitors of ELG1-dependent DNA repair in HEK293T cells; HEK293T ELG1-luciferase reporter, luminescence, 16 h; DNA damage induced by 5-fluorouridine; Potency, µM (titrated, usually from 46.1 µM), for the others: top-dose activity change, negative = inhibition, usual class: inhibitors; 2.3% of 330,000 active; note: potency is the fitted concentration of half-maximal effect; nearly all actives have a fitted effect of over 55% in size
#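 Cells (2,000 per well) received 5-fluorouridine plus test compound or DMSO and were incubated 16 hr at 37 °C, 5% CO2. Luciferase activity was read by luminescence 30 min after ONE-Glo addition; signal suppression marked inhibition of damage-induced ELG1 function.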
# Giardia kill = Giardia lamblia killing; Giardia lamblia trophozoite viability; activity change, % at 7.66 µM, hits read low; 0.15% of 340,000 active; in the data active = activity change below about -80%; inconclusive = between about -30% and that limit;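 note: parasites exposed to compound for two days anaerobically before the ATP read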
#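 Anaerobic 48 hrs incubation at 37 deg C of 100 trophozoites/well with test compounds; ATPLite 1-Step luminescence, 15-30 min RT, reports cellular ATP as viability.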
# IL-1B inflam inh = inhibitors of inflammasome signaling (IL-1 beta secretion). activity change, % at 57.5 µM. 4.7% of 360,000 active. AID 743279. THP-1 LPS/ATP IL-1B secretion, AlphaLISA, 16 h; active compounds read low; in the data active = activity change below about -50%; inconclusive = mostly about -30% to -49%
#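 THP-1 cells pretreated 1 hr with compounds (up to 57.5 uM final), then stimulated with LPS (250 ng/mL final) plus ATP (1.25 mM final); secreted IL-1B measured by AlphaLISA after 16 hr, decreased signal indicating inhibition.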
# DT40 TDP1 CPT = DT40-hTDP1 cell growth loss with CPT; chicken DT40 Tdp1-/-;hTDP1 cells + 20 nM CPT, ATP luminescence, 48 h; Potency, µM (top dose mostly 46.2 µM), inactives show at the highest dose activity change, negative = growth inhibition, most hits filed as inhibitors; 12% of 420,000 active; AID 686979; note: potency is the fitted concentration of half-maximal effect; nearly all actives have a fitted effect of over 55% in size
#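 Chicken DT40 Tdp1-/- cells complemented with human TDP1, 400 cells/well, exposed to compounds plus 20 nM camptothecin for at least 48 h at 37 C; viability read as ATP content by CellTiter-Glo luminescence.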
# DT40 TDP1 no CPT = qHTS for Inhibitors of human tyrosyl-DNA phosphodiesterase 1 (TDP1): qHTS in cells in absence of CPT; DT40 Tdp1-/- hTDP1 cells, no CPT, ATP luminescence, 48 h; AID 686978, 2013; Potency, µM (titrated, usually from 46.2 µM), inactives show at the highest dose activity change, negative = growth inhibition, hits mostly inhibitors; 15% of 420,000 active; note: potency is the fitted concentration of half-maximal effect; nearly all actives have a fitted effect of over 55% in size
#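 A cellular qHTS used chicken DT40 cells lacking endogenous Tdp1 but carrying stably transfected human TDP1. Compounds were applied without camptothecin, and cell growth kinetics were judged by ATP-dependent luminescence after ≥48 hr.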
# TDP1 block = inhibitors of human tyrosyl-DNA phosphodiesterase TDP1 | 0.28% of 350,000 active | Q9NUW8 | AID 485290 | recombinant TDP1, AlphaScreen DNA substrate cleavage | Potency, µM (series often up to 130 µM), for the others: at the highest dose activity change, negative = inhibition, usual class: inhibitors; note: potency is the fitted concentration of half-maximal effect; nearly all actives have a fitted effect of over 40% in size
# Target sequence (Q9NUW8 whole entry, looked up): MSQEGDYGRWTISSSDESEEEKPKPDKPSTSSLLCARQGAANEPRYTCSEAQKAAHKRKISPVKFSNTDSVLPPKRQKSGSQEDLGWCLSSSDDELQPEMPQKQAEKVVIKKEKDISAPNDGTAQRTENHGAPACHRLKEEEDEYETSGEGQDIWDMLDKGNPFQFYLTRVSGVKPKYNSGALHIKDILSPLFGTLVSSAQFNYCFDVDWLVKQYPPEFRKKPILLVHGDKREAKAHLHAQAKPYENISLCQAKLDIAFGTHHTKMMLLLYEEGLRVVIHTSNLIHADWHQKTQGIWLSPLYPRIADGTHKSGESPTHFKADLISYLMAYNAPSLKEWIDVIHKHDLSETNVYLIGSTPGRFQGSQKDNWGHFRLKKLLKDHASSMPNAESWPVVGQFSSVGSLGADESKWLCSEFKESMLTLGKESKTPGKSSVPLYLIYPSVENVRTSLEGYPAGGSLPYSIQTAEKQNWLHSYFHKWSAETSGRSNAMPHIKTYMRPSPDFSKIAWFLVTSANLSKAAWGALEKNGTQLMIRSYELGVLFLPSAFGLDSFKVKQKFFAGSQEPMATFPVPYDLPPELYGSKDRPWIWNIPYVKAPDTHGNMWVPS
#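 Here, a 5' biotin and 3' phosphotyrosine-FITC DNA oligonucleotide reports Tdp1 activity: intact substrate bridges AlphaScreen beads, while cleavage leaves a 3' phosphate and drops signal. All incubations at room temperature.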
# Active calls of the source: *; u = inconclusive; x = no result given; ! = not confirmed by another sample; [ ] = dose if it differs, or a comment. Shown are actives, neighbours in structure and some others; about 19% of the full set was active somewhere. Unless noted, calls come from the whole dose curve; as a rule, active = well fitted curve in the direction sought with a large enough effect; inconclusive = small, poorly fitted or top-dose-only effect, or another doubt; inactive = no such curve, though single readings can be large; an effect the other way counts as inactive or inconclusive. % is set by controls: 0 for no effect and ±100 for the full control effect.
SMILES,ELG1 DNA repair,Giardia kill,IL-1B inflam inh,DT40 TDP1 CPT,DT40 TDP1 no CPT,TDP1 block
COc1ccc(Cn2c(CCC(=O)Nc3ccc(C)c(C)c3)nc3cccnc32)cc1,u,-8.1,u,13µM*!,20.6µM*,6.9%
O=C(NNc1ccccc1C(F)(F)F)c1sccc1Cl,x,-8.3,x,u,u,x
COc1cccc(C(O)c2nc(-c3ccc(N(C)C)cc3)cs2)c1 (configuration not stated),x,x,28.1,23.1µM*,16.4µM*,x
OC1(c2cccnc2)CCN(Cc2ccc3c(c2)CN(Cc2ccc(F)c(F)c2)CCO3)CC1,x,x,x,-5.8%[9.04 µM],11.6µM*,x
CCCn1cc(S(=O)(=O)c2ccccc2)c(=O)c2cc(F)c(N3CCCC3)cc21,x,x,x,u,u,6.6%
CN(CC(=O)Nc1ccccc1Br)C(=O)c1n[nH]c2ccccc12,-15.1%,-10.6,15.7,-13.1%,-15.3%,1.5%
CCOc1cc2c(cc1OCC)C(c1ccc(OC)c(OC)c1)N(c1ccc(C(=O)O)cc1)C(=O)C2 (configuration not stated),-7.0%,-24.2,-1.5,27.4%,-12.4%,8.2%
C/C(=N\NC(=O)c1ccc(N/N=C(\C)c2ccncc2)cc1)c1ccncc1,23.1µM*,10.4,-82.1*,u,20.6µM*,7.0%
CC1CCC(NC(=O)CNC(=O)c2cccs2)CC1 (configuration not stated),u,-26.5,36.0,-6.0%,19.7%,2.4%
COc1ccc(-c2cc(C(=O)N/N=C/c3cccnc3)c3ccccc3n2)cc1,u,-7.6,-11.7,9.2µM*,u,4.1%
COc1cc(CNCCSc2nnnn2C)cc(Br)c1OCc1ccccc1F,u,16.1,-1.7,-26.1%,u,1.6%
COc1ccc(NC(=O)CCn2c(=O)c3cccn3c3cccnc32)cc1Cl,x,x,x,-0.4%,-23.6%,5.1%
O=C1C(Cc2ccccc2O)NC(=S)N1c1ccccc1 (configuration not stated),3.0%,4.4,19.2,-20.4%,-16.8%,5.0%
COc1ccc(CN(C)C[C@@H]2OCCCC[C@H](C)Oc3ccc(NC(=O)Cc4ccccc4)cc3C(=O)N([C@@H](C)CO)C[C@@H]2C)cc1,x,x,-7.3,8.2%,23.1µM*,x
Fc1ccccc1-c1nc(NC2CCCC2)c2ccccc2n1,7.4%,9.9,-53.3*,-20.6%,-23.6%,x
COc1cc(NS(=O)(=O)c2ccc(C)cc2C)cc(OC)c1OC,10.3µM*,-3.1,24.4,6.51µM*,6.51µM*,0.0%
CCOc1cc(N2CCOCC2)c(OCC)cc1NC(=O)CSc1nnc(N)s1,0.0%,5.9,56.0,u,u,0.0%
COc1ccc(Cl)cc1CNCCSc1nnnn1-c1ccccc1,x,x,x,u,u,-0.5%
COc1ccc(-c2csc3ncnc(N4CCN(Cc5ccccc5)CC4)c23)cc1,u,-20.8,-3.1,u,u,7.2%[56.1 µM]
Cc1cc(C)c2oc(-c3cccc(NC(=O)COc4ccc([N+](=O)[O-])cc4)c3)nc2c1,x,x,x,-19.4%,u,5.8%
O=C(Nc1ccccc1)c1cc(S(=O)(=O)N2CCCCC2)ccc1N1CCOCC1,4.6%,-8.9,-28.7,-29.0%,-17.9%,-0.6%[56.1 µM]
C/C(=N\NC(=O)c1ccc(OC2OCCOC2Oc2ccc(C(=O)N/N=C(\C)c3ccncc3)cc2)cc1)c1ccncc1 (configuration not stated),u,5.9,-2.4,6.51µM*,7.31µM*,-1.2%
CCOC(=O)c1c(NC(C)=O)sc2c1CCN(Cc1ccccc1)C2,3.1%,-7.0,0.0,u,u,x
Cn1c(=O)n(C)c2cc(S(=O)(=O)NCCc3ccccc3)ccc21,u,1.9,18.3,23.1µM*,23.1µM*,4.0%
CC1(C(=O)Nc2ccc(Cl)c(Cl)c2)CCN1C(=O)CC1CCCC1 (configuration not stated),x,x,-6.7,25.9µM*,u,x
SMILES,ELG1 DNA repair,Giardia kill,IL-1B inflam inh,DT40 TDP1 CPT,DT40 TDP1 no CPT,TDP1 block
CCOCCCNC(=S)Nc1ccc2nc3n(c(=O)c2c1)CCCCC3,3.9%,-3.2,-63.8*,-17.6%,-25.4%,5.1%
COc1ccccc1CNc1nc2cc(-c3ccccc3C)sc2c(=O)n1C,x,x,-22.4,u,23.1µM*,x
Cc1c(C(=O)NCc2ccoc2)oc2ccc3c(c12)C(=O)CC(C)(C)O3,u,-7.2,-51.8*,14.6µM*,u,-2.5%
COc1cc(/C=N/NC(=O)c2c(C)nc3ccc(Cl)cn23)cc(OC)c1OC,u,5.4,190.3,u,u,x
N#CC1=CC2CN(Cc3ccccc3)C1C1C(=O)N(c3ccccc3)C(=O)C21 (configuration not stated),x,8.4,0.0,u,u,x
O=C(COC(=O)C1=NN(c2ccccc2)C(=O)CC1)Nc1ccc([N+](=O)[O-])cc1C(F)(F)F,12.1%,0.6,50.3,0.7%,-17.6%,1.4%
COc1cc(SC#N)ccc1N=Cc1c(C)[nH]n(-c2ccc(C)c(C)c2)c1=O,u,-9.2,-97.8*,3.26µM*,2.59µM*,8.2%
C[C@@H]1CCCCO[C@H](CN(C)Cc2ccc(C(F)(F)F)cc2)[C@H](C)CN([C@@H](C)CO)C(=O)c2cc(NC(=O)Cc3ccccc3)ccc2O1,x,x,-13.7,11.6µM*,14.6µM*,x
O=C(CCS(=O)(=O)c1ccccc1)NNC(=O)COc1ccc(F)cc1,0.5%,22.5,13.8,-1.3%,17.7%,0.4%
C=CCN1C=C2C(=O)C(C)(OC(=O)c3ccco3)C(=O)C(C=C)=C2C=C1C1CC1 (configuration not stated),x,x,x,x,x,5.4%[21 µM]
O=C(c1ccc2nc(N3CCOCC3)sc2c1)N1CCC(Cc2ccccc2)CC1,-17.8%,12.0,-19.6,u,23.1µM*,5.2%
Cc1ccc(/C=C2/SC(=S)N(CCC(=O)N3CCN(C)CC3)C2=O)cc1,-19.0%,-13.4,-25.9,u,18.4µM*,3.6%
COc1ccccc1Cc1c(-c2cccc(Br)c2)nc2ccc(Cl)cn12,x,x,21.5,u,u,x
NC(=O)CCn1c2ccccc2c2ccccc21,-13.7%,-1.7,0.6,4.1%,-2.1%,-2.5%
CCn1nnc2cc(C(=O)Nc3ccc(Cl)cc3C)ccc21,x,x,x,1.7%,-15.2%,0.0%
CC(=O)N1N=C(c2ccco2)CC1c1ccc(C)cc1 (configuration not stated),20.7%,-0.6,4.5,9.5%,u,2.7%
C[C@]12c3[nH]c4ccc(Cl)cc4c3CCN1C(=O)[C@@H](CC(=O)NCCC1=CCCCC1)C[C@@H]2C(=O)N1CCOCC1,u,-10.1,-25.3,11.6µM*,16.4µM*,0.7%[56.1 µM]
CC(C)CNC(=O)C1(C)CCCN1C(=O)CCc1cccs1 (configuration not stated),x,x,-6.9,-17.4%,-5.7%,x
